Sampled rows, rich in hits. Any-hit rate of the full collection: about 3.4%.
PAX8 reporter – inhibitors of PAX8 transcriptional activity in RMG-I cells; inhibition, % at 12.6 µM; actives 1.2% (n = 360,000); RMG-I TPO-luciferase reporter, SteadyGlo, 24 h; AID 652154;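 active means mean replicate inhibition at least 60% with every replicate also reaching 60%; inconclusive means only one of the two criteria is met; inactive means mean below 60% and not all replicates reaching 60%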;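 further: luciferase light reporting Pax8 driven TPO promoter activity; plate controls were median of neutral control wells for no effect and mitoxantrone controls for full effect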
EWS-Fli block – inhibitors of EWS/Fli oncoprotein transcriptional activity | A673 NR0B1-luciferase reporter, viability-normalised | inhibition, % at 12.6 µM | actives 0.67% (n = 350,000);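 active means mean inhibition of at least 50% after viability correction, with every replicate also passing that limit; inconclusive means mean reaches 50% but only one of two replicates passes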;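 further: firefly luciferase signal divided by Alamar Blue viability fluorescence both relative to DMSO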
Ecoli rRNA inh – inhibits bacterial ribosomal RNA function over humanized ribosomes. E. coli WT GFP vs humanized-ribosome RFP mutants, fluorescence, 24 h; stronger effect = lower value; DMSO median 0, no signal -100. GFP signal change (wild-type ribosome), % (concentration not given with the values). actives 1.6% (n = 350,000);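 active means significant combined selectivity score with lowered wild-type GFP, culture density cut under 30%, mutant RFP and density less affected; inactive means any of these conditions unmet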
SIRT5 block – blocks human SIRT5 desuccinylation of peptide. Q9NXA8. Purified SirT5, succinyl-peptide AMC, trypsin-coupled fluorescence. inhibition, % at 15 µM. actives 1.1% (n = 330,000). AID 652115; in the data active means inhibition above about 15%; inconclusive means no clear call, values can overlap the other calls
Target sequence (Q9NXA8 whole entry, looked up): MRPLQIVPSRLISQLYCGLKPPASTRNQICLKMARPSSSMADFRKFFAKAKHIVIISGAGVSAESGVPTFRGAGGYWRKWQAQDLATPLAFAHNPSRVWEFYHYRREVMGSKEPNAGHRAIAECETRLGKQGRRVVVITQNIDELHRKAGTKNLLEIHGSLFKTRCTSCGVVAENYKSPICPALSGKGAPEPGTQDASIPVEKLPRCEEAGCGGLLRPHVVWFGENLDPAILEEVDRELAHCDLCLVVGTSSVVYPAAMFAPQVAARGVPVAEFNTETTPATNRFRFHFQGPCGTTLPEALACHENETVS
LGR2 antag – inhibitors of bursicon-induced Drosophila LGR2 receptor cAMP signaling | HEK293 LGR2, CRE-luciferase, bursicon-stimulated, 4 h | inhibition, % at 9.99 µM | actives 0.35% (n = 380,000) | AID 720647;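 active means drop in luminescence signal, shown as inhibition above about 50% in the replicate tests, limit read from the data, passing the limit was not always enough; inconclusive means probably only some replicates passing the limit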;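 further: agonist challenge used bursicon conditioned medium at about half maximal strength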
PGC1a acetyl inh – lowers PGC1a acetylation signal in U2OS cells | AlphaScreen anti-acetyl-lysine; with virally co-expressed GCN5 acetyltransferase | inhibition, % at 15.6 µM | actives 0.17% (n = 350,000) | AID 651687;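 active means every replicate shows inhibition of at least 40%; inconclusive means mean inhibition at least 40% but some replicate below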;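 further: 0% = neutral control wells and 100% = positive control wells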
An asterisk follows results filed as active; u = inconclusive; x = no result given; ! = repeats disagree.

SMILES	PAX8 reporter	EWS-Fli block	Ecoli rRNA inh	SIRT5 block	LGR2 antag	PGC1a acetyl inh
Cc1cccc2cc(-c3ccccc3)c(-c3ccccc3)c[n+]12	32	17	-42*	-2	3	-6
COc1ccc(S(=O)(=O)N[C@H]2CC[C@H](CC(=O)O)O[C@@H]2CO)cc1	3	-2	1	2	8	8
COc1ccc(N=C2NC(=O)/C(=C\c3ccco3)S2)cc1	-58	-27	-13	3	-32	4
Cn1nccc1NC(=O)Nc1ccc(Cl)cc1	10	-4	-35*	-4	-14	2
Cc1ccc(S(=O)(=O)Nc2ccc3c(c2)C(=O)N([C@H](C)CO)C[C@@H](C)[C@@H](CN(C)S(=O)(=O)c2ccccc2)OCCCC[C@H](C)O3)cc1	23	2	0	13	6	-8
Cc1cc(Cl)n2c(nc3cc(F)c(F)cc32)c1C#N	74*	58*	-56	-6	31	-21
O=C(N[C@@H]1CC[C@@H](CCNC(=O)C2CC2)O[C@H]1CO)c1ccncc1	x	2	0	-4	-18	8
C[C@H](CO)N1C[C@H](C)[C@@H](CN(C)C(=O)Nc2ccccc2)Oc2ccc(NS(=O)(=O)c3cn(C)cn3)cc2CC1=O	-4	-7	3	4	-14	-5
Cc1ccc(S(=O)(=O)N(C)C[C@H]2Oc3cc(C4=CCCC4)ccc3S(=O)(=O)N([C@H](C)CO)C[C@H]2C)cc1	41	11	0	4	1	5
Cc1cc(/C=C2\SC(=O)N(C)C2=O)c(C)n1-c1ccc(O)cc1	-29	17	-32	0	42	14
O=S(=O)(NN=Cc1ccc(O)cc1O)c1cc(Cl)c(Cl)cc1Cl	-18	2	-15*	-1	-72	-4
CC(C)OC(=O)c1c(F)c(F)c(N2CCOCC2)c(F)c1F	x	x	x	x	x	57*
Cc1cccc(C)c1NC(=O)C1c2ccccc2OCC(=O)N1Cc1ccc2c(c1)OCO2 (stereo not drawn)	0	3	-22*	-2	-10	x
C[C@H](CO)N1C[C@H](C)[C@H](CN(C)C(=O)Nc2ccc(C(F)(F)F)cc2)OCCCC[C@H](C)Oc2ccc(NS(=O)(=O)c3ccc(F)cc3)cc2C1=O	72*	6	7	0	-5	7
CC(C)C#Cc1ccc([C@@H]2[C@H]3CN(C(=O)Cc4cccnc4)CC(=O)N3[C@H]2CO)cc1	x	x	-4	x	x	x
Cn1c(=O)cc(SCC(=O)N2CCN(C3CCCCC3)CC2)c2ccccc21	12	7	0	17*	-8	32
CN(C)c1ccc2cc(S(=O)(=O)O)cc(O)c2c1	4	-3	1	22*	-12	0
C=CCN1C(=O)[C@@]2(O[C@@H](CCO)[C@H]([Si](C)(C)c3ccc(OC)cc3)[C@H]2C)c2ccccc21	66*	19	x	8	x	-15
CC[C@]1(C(=O)OC)[C@H]2C(=O)N(Cc3ccccc3)C(=O)[C@H]2[C@H]2CN=C(SCc3ccc(C(=O)OC)cc3)N21	-2	-2	-26*	-5	3	-4
Cc1ccc2nc3n(c(=O)c2c1)-c1cc2ccccc2cc1C(=O)NC3Cc1ccccc1 (stereo not drawn)	55	50	8	-7	9	-8
C/C=C/c1ccc([C@@H]2[C@H](CO)N(CCC(F)(F)F)C23CN(C(C)=O)C3)cc1	x	x	0	x	x	x
C=CC(=O)Nc1cccc(Oc2ccnc(Nc3ccc(N4CCN(C)CC4)cc3)n2)c1	74*	5	-3	-2	23	u
CCOC(=O)c1ccc(NC(=O)CN2CCN(c3ccccc3)CC2)cc1	x	x	x	x	x	-1
Cc1nc2ccccc2c2c1CC(C(C)(Cl)Br)O2 (stereo not drawn)	16	22	-30*	-1	16	1
COc1ccc(S(=O)(=O)Nc2ccc3c(c2)C(=O)N([C@@H](C)CO)C[C@@H](C)[C@H](CN(C)Cc2ccc(-c4ccccc4)cc2)O3)cc1	x	-4	5	21*	-3	-1
SMILES	PAX8 reporter	EWS-Fli block	Ecoli rRNA inh	SIRT5 block	LGR2 antag	PGC1a acetyl inh
COc1ccc2c3c([nH]c2c1)[C@H](CO)N(CC1CC1)CC31CCN(C(=O)c2ccccc2F)CC1	-6	8	0	5	-6	-4
O=C(O)c1cc(S(=O)(=O)N2CCN(C(c3ccccc3)c3ccccc3)CC2)ccc1Cl	-4	-8	-16*	-2	-2	6
CCC(=O)N1CC2(C1)CN(C(=O)CC)[C@@H](CO)c1[nH]c3cc(OC)ccc3c12	x	-6	4	-1	-8	x
C[C@@H]1CN([C@@H](C)CO)C(=O)c2cccc(NC(=O)C3CCOCC3)c2O[C@H]1CN(C)C	-7	-3	5	1	-11	7
CCOC(=O)N(C)C[C@@H]1OCc2cn(nn2)CCCC(=O)N([C@H](C)CO)C[C@H]1C	2	-2	1	2	-4	-9
CCC[C@@H](CN1CCC[C@H]1CN1C(N)=NC[C@H]1C(C)C)N1C[C@@H]([C@H](C)CC)N(CCCC2CCCC2)C1=N	12	5	x	-5	0	3
Cc1ccc(NC(=O)CCC(=O)c2cccs2)nc1	-31	-29	9	-5	-51	-2
C[C@@H]1CN([C@H](C)CO)C(=O)c2cc(NS(=O)(=O)c3ccc(Cl)cc3)ccc2O[C@H]1CN(C)Cc1ccc2c(c1)OCO2	-8	1	-5	20*	20	-3
O=S(=O)(c1cccs1)N1CCC(CO)(Cc2cccc(F)c2)CC1	-8	5	-23*	x	-25	x
COc1ccc(C(=O)NC(=S)N(C)C2CCCCC2)cc1Br	-7	x	2	-3	-17	1
CCOc1ccc(OCC(O)CNC2CCN(Cc3ccccc3)CC2)cc1 (stereo not drawn)	19	3	x	x	-5	-5
COc1ccc(-c2cc3nc(CCl)[nH]c(=O)c3s2)cc1	17	35	4	-10	68*	x

Screening data (PubChem)
